Assay [1] is described as follows: NCI Yeast Anticancer Drug Screen. Data for the rad50 strain (AID 155).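 Also: 0% = growth of vehicle-only cultures of the same strain.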 The following applies: S. cerevisiae rad50 strain growth inhibition, active compounds read high. The method, boiled down: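 Inhibition values express reduced yeast growth in compound-treated cultures relative to vehicle-treated controls.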
A short description of assay [2]: NCI Yeast Anticancer Drug Screen. Data for the mec2-1 strain (AID 157). As to conditions: S. cerevisiae mec2-1 strain, active compounds read high. The method in brief:
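Compounds were applied to mec2-1 yeast cells. Their growth was then compared with that of vehicle-treated cultures to give growth inhibition.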

Assay [3] in a line: NCI Yeast Anticancer Drug Screen. Data for the sgs1 mgt1 strain (AID 161).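 Also: 0% = growth of cultures given vehicle only.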 As to conditions: S. cerevisiae sgs1 mgt1 strain, active compounds read high. The method, boiled down: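 Growth of a repair-deficient yeast mutant was monitored after compound treatment and expressed as inhibition relative to vehicle-treated cultures.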
Assay [4] is described as follows: NCI Yeast Anticancer Drug Screen. Data for the cln2 rad14 strain (AID 165).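 Also: 0% = growth equal to vehicle treated cultures.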 As to conditions: S. cerevisiae cln2 rad14 strain, active compounds read high. The method in brief: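 Strain: cln2 rad14 yeast, altered in cell cycle control and DNA damage repair. Read-out: growth inhibition vs vehicle.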
The nature of assay [5]: NCI Yeast Anticancer Drug Screen. Data for the bub3 strain (AID 167). The following applies: S. cerevisiae bub3 mutant strain, active compounds read high. The method in brief:
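Steps: expose the mutant yeast strain to compound; grow alongside vehicle-treated cultures; measure growth; express inhibition against the vehicle cultures.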

Assay [6] can be described thus: NCI Yeast Anticancer Drug Screen. Data for the mlh1 rad18 strain (AID 175). The following applies: S. cerevisiae mlh1 rad18 strain growth inhibition, active compounds read high. The method, boiled down:
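A repair-deficient yeast strain is exposed to test compound, and growth is scored relative to vehicle-treated controls.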

Setting [7] is: at 5.0 µM (retest, dose inferred, filed as 0.5).
Where [8] appears, read: at 50.0 µM (retest, dose inferred, filed as 5.0).

About 79,000 compounds went through this panel and 15% of them were active in at least one assay; those are over-represented in the sample as a whole. Unmarked numbers belong to inactive results. Calls of active or inactive are those of the source. Rule as the data show it: active = growth inhibition above about 70%; inactive = the rest.

As for `c1ccc(COc2ccc(C[P+](c3ccccc3)(c3ccccc3)c3ccccc3)cc2)cc1`, the growth inhibition in assay [1] (setting [7]) is 97% (active); in assay [1] (setting [8]) it was 100% (active); in assay [1] (at 50.0 µM), 99.3% (active); in assay [2] (setting [7]), 98% (active); in assay [2] (setting [8]), 100% (active); in assay [2] (at 50.0 µM), 99.5% (active). Further, the growth inhibition in assay [3] (setting [7]) was 99% (active); in assay [3] (setting [8]) it was 100% (active); in assay [3] (at 50.0 µM) it was 99.7% (active); in assay [4] (setting [7]) it was 98% (active); in assay [4] (setting [8]), 98% (active); in assay [4] (at 50.0 µM), 99.6% (active). Also, the growth inhibition was 99% (active) in assay [5] (setting [7]); 99% (active) in assay [5] (setting [8]); 99.5% (active) in assay [5] (at 50.0 µM); 99% (active) in assay [6] (setting [7]); 99% (active) in assay [6] (setting [8]); 99.3% (active) in assay [6] (at 50.0 µM).
Turning to `FC(F)(F)c1cccc(COCCN2CCN(Cc3cccc(C(F)(F)F)c3)CC2)c1`, the growth inhibition in assay [1] (setting [7]) is 36%; in assay [1] (setting [8]), 98% (active); in assay [1] (at 50.0 µM) it was 97.7% (active); in assay [2] (setting [7]), 26%; in assay [2] (setting [8]) it was 98% (active); in assay [2] (at 50.0 µM), 99.1% (active). Besides, the growth inhibition is 46% in assay [3] (setting [7]); 99% (active) in assay [3] (setting [8]); 99.1% (active) in assay [3] (at 50.0 µM); 33% in assay [4] (setting [7]); 99% (active) in assay [4] (setting [8]); 96.5% (active) in assay [4] (at 50.0 µM). In addition, the growth inhibition in assay [5] (setting [7]) was 29%; in assay [5] (setting [8]), 98% (active); in assay [5] (at 50.0 µM) it was 98.2% (active); in assay [6] (setting [7]), 21%; in assay [6] (setting [8]) it was 98% (active); in assay [6] (at 50.0 µM), 99% (active).
As to `CC(=O)N(C1=CC(=O)c2ccccc2C1=O)c1ccc(C)cc1`, the growth inhibition in assay [1] (setting [7]) was 16%; in assay [1] (setting [8]), 99% (active); in assay [1] (at 50.0 µM), 98.4% (active); in assay [2] (setting [7]) it was 31%; in assay [2] (setting [8]), 97% (active); in assay [2] (at 50.0 µM), 69.2%. Moreover, the growth inhibition in assay [3] (setting [7]) was 36%; in assay [3] (setting [8]) it was 93% (active); in assay [3] (at 50.0 µM) it was 91.6% (active); in assay [4] (setting [7]) it was 5%; in assay [4] (setting [8]) it was 46%; in assay [4] (at 50.0 µM), 57.3%. The growth inhibition in assay [5] (setting [7]) is 37%; in assay [5] (setting [8]), 94% (active); in assay [5] (at 50.0 µM) it was 93.5% (active); in assay [6] (setting [7]), 27%; in assay [6] (setting [8]), 97% (active); in assay [6] (at 50.0 µM), 58.1%.
On to `CC1=CCC[C@@H]2C1(C)CCC(C)[C@@]2(C)CC1=CC(=O)C=CC1=O` (some centres not stated), for which the growth inhibition in assay [1] (setting [7]) is 18%; in assay [1] (setting [8]) it was 95% (active); in assay [1] (at 50.0 µM) it was 86.1% (active); in assay [2] (setting [7]), 27%; in assay [2] (setting [8]) it was 96% (active); in assay [2] (at 50.0 µM), 89.2% (active). Moreover, the growth inhibition in assay [3] (setting [7]) is 52%; in assay [3] (setting [8]), 95% (active); in assay [3] (at 50.0 µM), 88.8% (active); in assay [4] (setting [7]), -12%; in assay [4] (setting [8]), 92% (active); in assay [4] (at 50.0 µM) it was 85.5% (active). Also, the growth inhibition was 14% in assay [5] (setting [7]); 93% (active) in assay [5] (setting [8]); 86.8% (active) in assay [5] (at 50.0 µM); 40% in assay [6] (setting [7]); 92% (active) in assay [6] (setting [8]); 87% (active) in assay [6] (at 50.0 µM).
Turning to `CCOC(=O)Nc1nc2ccc(Cn3cccc3)cc2[nH]1`, the growth inhibition was 25% in assay [1] (setting [7]); 31% in assay [1] (setting [8]); 17.8% in assay [1] (at 50.0 µM); 19% in assay [2] (setting [7]); 22% in assay [2] (setting [8]); -12.5% in assay [2] (at 50.0 µM). Further, the growth inhibition in assay [3] (setting [7]) was 24%; in assay [3] (setting [8]), 24%; in assay [3] (at 50.0 µM) it was 10.9%; in assay [4] (setting [7]), 33%; in assay [4] (setting [8]) it was 24%; in assay [4] (at 50.0 µM) it was 6.05%. Moreover, the growth inhibition in assay [5] (setting [7]) was 22%; in assay [5] (setting [8]), 24%; in assay [5] (at 50.0 µM), -1.9%; in assay [6] (setting [7]), 25%; in assay [6] (setting [8]), 23%; in assay [6] (at 50.0 µM), -0.95%.
Consider `CC1=C(C(=O)Nc2cc(C)ccc2C)C(c2cccc([N+](=O)[O-])c2)C(C(=O)Nc2cc(C)ccc2C)=C(C)N1`, for which the growth inhibition in assay [1] (setting [7]) was 8%; in assay [1] (setting [8]), 49%; in assay [1] (at 50.0 µM), -12.3%; in assay [2] (setting [7]), 19%; in assay [2] (setting [8]), 72% (active); in assay [2] (at 50.0 µM), 34.5%. Also, the growth inhibition in assay [3] (setting [7]) is 19%; in assay [3] (setting [8]), 34%; in assay [3] (at 50.0 µM) it was 26.7%; in assay [4] (setting [7]), 5%; in assay [4] (setting [8]), 61%; in assay [4] (at 50.0 µM), 19.2%. Also, the growth inhibition in assay [5] (setting [7]) was 17%; in assay [5] (setting [8]), 74% (active); in assay [5] (at 50.0 µM), 29.6%; in assay [6] (setting [7]) it was 17%; in assay [6] (setting [8]), 65%; in assay [6] (at 50.0 µM) it was 31.6%.
Take `O=C(CNc1ccccc1[N+](=O)[O-])Nn1c(-c2ccccc2)nc2ccccc2c1=O`: the growth inhibition in assay [1] (setting [7]) is 20%; in assay [1] (setting [8]), 36%; in assay [1] (at 50.0 µM), 59.1%; in assay [2] (setting [7]), 2%; in assay [2] (setting [8]), 33%; in assay [2] (at 50.0 µM), 38.5%. The growth inhibition is 17% in assay [3] (setting [7]); 33% in assay [3] (setting [8]); 69% in assay [3] (at 50.0 µM); 9% in assay [4] (setting [7]); 35% in assay [4] (setting [8]); 36% in assay [4] (at 50.0 µM). Further, the growth inhibition in assay [5] (setting [7]) is -8%; in assay [5] (setting [8]), 34%; in assay [5] (at 50.0 µM) it was 46.7%; in assay [6] (setting [7]) it was 10%; in assay [6] (setting [8]), 48%; in assay [6] (at 50.0 µM), 75.5% (active).
Consider `COC1=C(Br)C(=O)N/C1=C(\OC)c1ccccc1`, for which the growth inhibition in assay [1] (setting [7]) was 4%; in assay [1] (setting [8]), 9%; in assay [1] (at 50.0 µM), 11.3%; in assay [2] (setting [7]) it was 4%; in assay [2] (setting [8]) it was 1%; in assay [2] (at 50.0 µM), -8.9%. In addition, the growth inhibition in assay [3] (setting [7]) is 6%; in assay [3] (setting [8]) it was 15%; in assay [3] (at 50.0 µM), 29.9%; in assay [4] (setting [7]), 6%; in assay [4] (setting [8]), 0%; in assay [4] (at 50.0 µM) it was 37.9%. Further, the growth inhibition in assay [5] (setting [7]) is 21%; in assay [5] (setting [8]), 0%; in assay [5] (at 50.0 µM), -1.65%; in assay [6] (setting [7]), 2%; in assay [6] (setting [8]), 4%; in assay [6] (at 50.0 µM), 6.15%.
As to `CCCCCCCCCCCCCCCCOC(=O)C[n+]1cccc(C(N)=O)c1`, the growth inhibition in assay [1] (setting [7]) is 2%; in assay [1] (setting [8]) it was 50%; in assay [1] (at 50.0 µM), 89.8% (active); in assay [2] (setting [7]) it was 8%; in assay [2] (setting [8]), 85% (active); in assay [2] (at 50.0 µM), 94.4% (active). Besides, the growth inhibition in assay [3] (setting [7]) is 27%; in assay [3] (setting [8]) it was 92% (active); in assay [3] (at 50.0 µM) it was 97.2% (active); in assay [4] (setting [7]) it was -5%; in assay [4] (setting [8]), 22%; in assay [4] (at 50.0 µM), 36%. Besides, the growth inhibition in assay [5] (setting [7]) is -1%; in assay [5] (setting [8]) it was 79% (active); in assay [5] (at 50.0 µM), 73% (active); in assay [6] (setting [7]), 42%; in assay [6] (setting [8]), 82% (active); in assay [6] (at 50.0 µM) it was 92.3% (active).
